Reference: publication PMC12136788
Changes are numbered by the printed parent chain. In all, about 5,800 sequences were measured (“enrichment r”: median about 0.54, highest 2% from about 16 on). The list comes from a sample in which the highest values are over-represented; it also holds similar and randomly drawn sequences.

B1: ENSG00000176244:stop:overlap|stop_codon|ENSG00000176244|stop_codon|NA|stop_codon (ssRNA)
RNA: GGGAGUUCUACAGUCCGACGAUCAAGAUGCGACGAGUGCCUAUAUUUCUAAAGCAAAGGAGCUGAUAGAAAAAUACGGAAUUUAGAAUACAGCAUAUGAGGAAUUUUUCCUUUUGAAGACUUCCAAAUGCUAUCAUGACCUAACAACAGAGGAUUGAGCAUCA
B2: chr2:99394746:99394872:+|CDS|ENSG00000158417|unk|total|mutant (ssRNA)
RNA: GGGAGUUCUACAGUCCGACGAUCGAUGUGAGAAUUGAACGAGAUGCACAAGAAAUGGCUGACCGUUCCGGAGUCCGAAUUUUCCGUGCAGAAAUUAUUUAUCAUUUAUUUGAUGCCUUUACAAAAUACCGACAAGACUACAAGCAACAGAGGAUUGAGCAUCA
B3: chr5:24509697:24509799:-|CDS|ENSG00000040731|unk|FALSE|unique (ssRNA)
RNA: GGGAGUUCUACAGUCCGACGAUCACUCGACUAUGAGAGCCGAAGACUUUAUACUCUGAAAGUCGAAGCAGAAAACACCCAUGUAGAUCCCCGUUUUUAUUACCUAGGACCAUUUAAAGAUACUACCAUAGUGAAAAUCUCUAUCAACAGAGGAUUGAGCAUCA
B4: chr15:49134392:49134529:-|CDS|ENSG00000166200|unk|FALSE|unique (ssRNA)
RNA: GGGAGUUCUACAGUCCGACGAUCAUAUUUGCUUUCCUAGACUGAUGAUGGAGAAGAUGAUCUGAAAAAAGGUACACAGUUAUUAGAAAUAUAUGCUUUGGAAAUUCAAAUGUACACAGCACAGAAAAAUAACAAAAAACUUAACAACAGAGGAUUGAGCAUCA
B5: chr5:72209348:72209524:+|3pUTR|ENSG00000131711|msi1_unk|FALSE|overlapping (ssRNA)
RNA: GGGAGUUCUACAGUCCGACGAUCUUAUGUCUUAUAAUCCUGCAUCACUUCUAUCCUAUCCAGUCAUAUCUAAUGUAGAAAAUUAGUUUCCAGUGAAAGUAAUAUGUAGUGCUUUUAUGAUAUUUGUGUGCAAUAUCCCCUCUUCAACAGAGGAUUGAGCAUCA
B6: chr9:5123879:5124511:-|three_prime_utr|ENSG00000120210|control|control|control (ssRNA)
RNA: GGGAGUUCUACAGUCCGACGAUCCUGGUAAAUUGGAUUGCCAUAUGCAGAAGAAUGAAACUGGACCCAUAUUUAUCACCAUAUAGAAAAAUUAACUCGAUCGAUUACAGACUUAAAUGUAAGAUCUGAAACUAGAAAAAUACUCAACAGAGGAUUGAGCAUCA
B7: chr2:99394746:99394872:+|CDS|ENSG00000158417|unk|FALSE|unique (ssRNA)
RNA: B2 RNA with C62U, C63A, C67U, C68A, C74U, C75A, C83U, C84A, C128U, C129A
B8: chr17:61865808:61865921:-|3pUTR|ENSG00000108506|unk|FALSE|unique (ssRNA)
RNA: GGGAGUUCUACAGUCCGACGAUCUUCUAUGAGAAUGAGUUUGUAGCUGUUUCAAAUCAUGAAGUGCAUAGUAUCACAUGUGAUAGAAUAUUUAUAACUUUUUAUUAGAUGCUUAAUGUUCAAUUAAGUAAUUUUGAUGUGAAACAACAGAGGAUUGAGCAUCA
B9: chr17:37686430:37687371:-|three_prime_utr|ENSG00000275410|control|control|control (ssRNA)
RNA: GGGAGUUCUACAGUCCGACGAUCUGCAAUUUCCCCUCUGUGUCCUCUCCCCUCUGCCCUGUAUAUAAUACUAAAGUGUCUAUUAGUUUUCUUUGUAAAGGUCAGAGUCAAAAUUUCAAAAGUGAUCUGUCCCCUCUCCCCUCACAACAGAGGAUUGAGCAUCA
B10: chr16:21983864:21984660:-|three_prime_utr|ENSG00000155714|control|control|control (ssRNA)
RNA: GGGAGUUCUACAGUCCGACGAUCAAAGAAAAUUGAGCUGGCAAAAGAUGAAUCUUUCACAAGCAGUGAUGAUAAUGAAAAUGUAGAUUUAGAUAAAAGACUUCAAUAUUAUAGAUAUCCGUGGUCAACUGUGCAUCACCCUGCCAACAGAGGAUUGAGCAUCA
B11: chr11:101890673:101891278:-|three_prime_utr|ENSG00000187151|control|control|control (ssRNA)
RNA: GGGAGUUCUACAGUCCGACGAUCGUAAUGCAAGUUCUACAAUGAUAAUAUAUUAAAGAUUUUUAAAAGUUUAUCUUUUCACUUAGUGUUUCAAACAUAUUAGGCAAAAUUUAACUGUAGAUGGCAUUUAGAUGUUAUGAGUUUCAACAGAGGAUUGAGCAUCA
B12: chr5:72209348:72209524:+|3pUTR|ENSG00000131711|msi1_unk|total|mutant (ssRNA)
RNA: B5 RNA with U75C, A76C, U83C, A84C, U106C, A107C
B13: chr11:118751385:118751486:-|3pUTR|ENSG00000110367|msi1|FALSE|unique (ssRNA)
RNA: GGGAGUUCUACAGUCCGACGAUCUUGAAGUCUCUUCCCUUUCUACCCAGUACUCGAGCCCAGGGCUAGAAGUUGAAACUCACUAGUAAUGUUAAACACCAUUUUUUUUUUCUUUUUGGGGAGGAGUUGAUAUGCAACUGCAGUCAACAGAGGAUUGAGCAUCA
B14: chr4:173322470:173322571:+|3pUTR|ENSG00000109586|msi1|total|mutant (ssRNA)
RNA: GGGAGUUCUACAGUCCGACGAUCUGCCGCAUUCACUCCCUUACCUACUGGCAUUCCCAGUGCCCUCUGUCCAUACCUACUUCCCGGAUUGCAAAGGAGUCUUCCAACCCGAGAAAAAUUGUCCACUGACAUUUGGGAUUUACUCAACAGAGGAUUGAGCAUCA

Target: MSI1 full-length (mouse, UniProt Q61474 1-362)
Test: nsRBNS (natural sequence RNA bind-n-seq); RBNS binding buffer (assumed for nsRBNS): 25 mM Tris pH 7.5, 150 mM KCl, 3 mM MgCl2, 0.01% Triton X-100, 500 ug/ml BSA, 20 U/ml SUPERase-In, 4 C; UNK is unkempt and MSI1 is Musashi-1; names of the RNAs are library labels; protein concentration not given here; high values mean tight binding

MSI1 full-length, sequence (Q61474 whole entry): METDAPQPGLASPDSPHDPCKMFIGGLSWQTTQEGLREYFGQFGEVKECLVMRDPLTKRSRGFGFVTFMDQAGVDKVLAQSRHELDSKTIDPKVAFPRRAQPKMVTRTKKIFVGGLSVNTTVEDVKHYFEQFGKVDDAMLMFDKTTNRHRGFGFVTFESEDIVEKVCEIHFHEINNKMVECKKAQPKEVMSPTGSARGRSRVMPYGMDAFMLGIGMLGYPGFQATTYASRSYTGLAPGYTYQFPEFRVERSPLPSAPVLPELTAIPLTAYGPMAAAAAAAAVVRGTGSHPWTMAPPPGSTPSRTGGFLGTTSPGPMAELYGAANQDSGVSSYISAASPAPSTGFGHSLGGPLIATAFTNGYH

Row | Binder | binding signal
1 | B1 | 0.512 enrichment R
2 | B2 | 0.374 enrichment R
3 | B3 | 3.85 enrichment R
4 | B4 | 0.819 enrichment R
5 | B5 | 22.2 enrichment R
6 | B6 | 19.7 enrichment R
7 | B7 | 35 enrichment R
8 | B8 | 5.16 enrichment R
9 | B9 | 0.979 enrichment R
10 | B10 | 43.6 enrichment R
11 | B11 | 3.72 enrichment R
12 | B12 | 0.64 enrichment R
13 | B13 | 1.4 enrichment R
14 | B14 | 0.767 enrichment R
